Records with an inconclusive call do not appear. Activity calls are given as the source filed them. How the source made its calls: active means hit-call score of the fitted dose curve at least 0.9, where 1 is the maximum; inconclusive means response in the unintended direction; inactive means score below 0.9.
Biological target: human FK-506 Binding Protein (FKBP12), FKBP1A (gene 2280) (UniProt P62942)
Assay: NVS_OR_hFKBP12: NovaScreen (NVS) Nuclear Receptor Binding Assay for human FK-506 Binding Protein (FKBP12)
Experimental: NVS_OR_hFKBP12 is a biochemical, single-readout assay that uses extracted gene-proteins from E. coli in a cell-free assay. Measurements were taken 0.75 hour after chemical dosing in a 48-well plate.NVS_OR_hFKBP12 is one of one assay component(s) measured or calculated from the NVS_OR_hFKBP12 assay. It is designed to make measurements of radioligand binding, a form of binding reporter, as detected with scintillation counting signals by Filter-based radiodetection technology.Data from the assay component NVS_OR_hFKBP12 was analyzed into 1 assay endpoint. This assay endpoint, NVS_OR_hFKBP12, was analyzed in the positive analysis fitting direction relative to DMSO as the negative control and baseline of activity. Using a type of binding reporter, loss-of-signal activity can be used to understand changes in the binding as they relate to the gene FKBP1A. Furthermore, this assay endpoint can be referred to as a primary readout, because the performed assay has only produced 1 assay endpoint. To generalize the intended target to other relatable targets, this assay endpoint is annotated to the misc protein intended target family, where the subfamily is chaperone.
Binding assays used specific radioligands (tritiated, iodinated) with non-radioactive competitive displacement ligands in agonist or antagonist protocols (as indicated) and various reference compounds and inhibitors to titrate specific binding to receptors and transporters. Most enzyme assays (CYPs, kinases, phosphatases, proteases, HDACs) used recombinant protein and specific substrates (fluorescence mostly, some colorimetric and radioactive) and inhibitors, followed by a biochemical separation of substrate and product. All assays for the biochemical HTS were initially run in duplicate at a single concentration (10 uM for CYP450 assays and 25 uM for all others). Assay-chemical combinations meeting a pre-defined threshold (e.g., 30% inhibition and other criteria defined below) were then run in singleton concentration-response format with maximum concentration of 20 uM for CYPs and 50 uM for all others. Each assay was run with positive and negative controls, and concurrent controls on every plate. The follow-up (secondary) screen tested active chemical-pairs in concentration series, as well as a few additional assays not tested in the primary screen, some selected negative inactives, and several cases re-run in the concentration series for confirmatory purposes.

human FK-506 Binding Protein (FKBP12), FKBP1A (gene 2280), sequence (P62942 whole entry, looked up): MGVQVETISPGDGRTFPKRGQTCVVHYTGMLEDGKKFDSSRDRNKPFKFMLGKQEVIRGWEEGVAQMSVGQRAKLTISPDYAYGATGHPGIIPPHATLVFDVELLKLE

outcome, inactive:
c1ccc2ccccc2c1
CCCCCCCCCCCC(=O)OC
Cc1ccc(O)cc1
CCc1ccc(O)c(C(C)(C)C)c1
COC(=O)c1ccccc1S(=O)(=O)NC(=O)Nc1nc(OC(F)F)cc(OC(F)F)n1

Reference: PubChem BioAssay AID2283364 (EPA ToxCast)
